AddAB inh – less growth of phage-infected E. coli with AddAB; E. coli expressing H. pylori AddAB, absorbance growth; inhibition, % at 11.9 µM; actives 0.29% (n = 330,000); in the data active = inhibition above about 12%
phage Ecoli inh – E. coli growth loss with phage present; growth absorbance; inhibition, % at 11.9 µM; actives 0.26% (n = 360,000); AID 651602; in the data active = inhibition above about 11%
E coli growth-1 – blocks Escherichia coli growth | OD600, 23 h; hits give low values | OD600 absorbance (no concentration beside the values) | actives 0.21% (n = 330,000) | AID 1053175;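 active = OD600 absorbance below the run mean of sample wells minus 3.6 SD, in any replicate, cut at about 0.56 in these data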
Tat transport – E. coli Tat transport inhibition | AID 488895 | actives 0.036% (n = 340,000) | inhibition, % at 10 µM | E. coli MC4100 TorA-mCherry Tat export, fluorescence;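 active = mean replicate inhibition at least 50% and at least half of replicates individually reaching 50%; inconclusive = only one of the two criteria met; inactive = neither criterion met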;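 note: exported cargo escapes ClpAP degradation while cytoplasmic cargo is degraded and loses fluorescence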
E coli growth-2 – reduces bacterial viability in AddAB counter-screen. E. coli V3065 growth, OD600 absorbance, 18 h. inhibition, % at 11.9 µM. actives 0.27% (n = 330,000);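 active = inhibition above the campaign's mean inhibition across all tested compounds plus 3 SD, cut at about 9.9% in these data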;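 note: uninfected addAB+ strain grown without phage in ampicillin broth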
RecBCD conf – growth loss of phage-infected V66 E. coli, RecBCD confirmation screen | inhibition, % at 11.9 µM | shares compounds with phage Ecoli inh | E. coli V66 + T4 2- phage, growth OD | AID 651982 | actives 45% (n = 890);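 active = mean inhibition over triplicates exceeding the hit threshold derived in the original primary screen, cut at about 11% in these data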
Ecoli viability – counter-screen for RecBCD inhibitors: inhibitors of bacterial viability; actives 29% (n = 890); E. coli viability, absorbance (OD) growth; inhibition, % at 11.9 µM; shares compounds with phage Ecoli inh; in the data active = inhibition above about 20%;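 note: E. coli strain V66 grown with compound alone and no phage infection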
AddAB phage OD – growth loss of phage-infected AddAB E. coli, RecBCD counter-screen; E. coli expressing H. pylori AddAB + T4 phage, OD growth; gene 2 mutant T4, recBCD-deleted host; actives 45% (n = 890); shares compounds with phage Ecoli inh; inhibition, % at 11.9 µM;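 active = mean inhibition above the solvent-only control wells' mean plus 3 SD, cut at about 22% in these data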;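 note: higher means less bacterial growth from phage killing when AddAB is blocked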
Numbers stand for hits; 0 = inactive; ? = inconclusive; - = no result given. Only some compounds are listed: those with a hit (about 0.5% of all), similar ones and a draw of the others.

SMILES	AddAB inh	phage Ecoli inh	E coli growth-1	Tat transport	E coli growth-2	RecBCD conf	Ecoli viability	AddAB phage OD
C[n+]1ccccc1/C=C1\Sc2ccccc2N1CCO	0	0	0	0	0	-	-	-
OC(c1cccc(Cl)c1)c1ncc(-c2ccc3ccccc3c2)[nH]1 (stereo not drawn)	-	15	-	-	-	12	0	0
Nc1c(Cl)ncnc1N/N=C/c1cccnc1	0	0	-	0	0	-	-	-
Cc1cc2cc(CCNC(=O)c3cccs3)c(=O)[nH]c2cc1C	0	14.1	0	0	0	0	0	0
NC(=NOC(=O)c1ccc2ccccc2c1)c1ccccn1	-	-	0	-	-	-	-	-
CON=CCC(=O)c1cnc(-c2ccccc2)s1	-	-	0	-	-	-	-	-
Cc1ccc(-c2cnc(C(O)c3cc(F)cc(Cl)c3)[nH]2)cc1 (stereo not drawn)	-	12	-	-	-	0	0	0
CCn1c(C)cc(C(=O)COC(=O)CNC(=O)c2ccco2)c1C	-	11.4	-	-	-	0	0	0
FC(F)(F)Sc1ccc(NC(=S)NCc2ccccc2)cc1	0	12.9	0	0	10.1	0	0	0
NC(=S)NN=Cc1nccc2ccccc12	-	21	0.46	0	-	29	39	32
CCOc1cccc(C=NNC(=O)C(=O)Nc2cccc(C(F)(F)F)c2)c1O	-	17.5	-	-	-	11.5	0	0
O=C(NNc1ccccc1)c1ccccc1	-	0	0	0	-	-	-	-
Nc1nc(N)c2cc(S(=O)(=O)c3ccc4ccccc4c3)ccc2n1	-	28	-	-	-	101	99	101
Cc1nn(-c2ccccc2)c(C)c1C=NNC(=O)c1cc(-c2ccc(Cl)s2)[nH]n1	-	-	0	-	-	-	-	-
CCCCCCC(=O)Nc1ccc(C(=O)NN=Cc2cccnc2)cc1	-	-	0	-	-	-	-	-
CCc1ccc(S(=O)(=O)NN=Cc2ccc([N+](=O)[O-])o2)cc1	-	-	0	-	-	-	-	-
O=c1c(O)c(-c2cccs2)oc2ccc(Cl)cc12	0	14	0	0	0	0	0	0
FC(F)(F)c1ccc(NC(=S)NC2CCCCC2)cc1	0	15	0	0	0	0	0	0
O=C(Cc1cnn(-c2ccccc2)c1)c1ccc(O)c(O)c1O	0	11	0	0	0	0	0	0
FC(F)(F)c1cccc(NC(=S)NCc2ccccc2)c1	0	11.5	0	0	0	0	0	0
O=C(N/N=C\C=C\c1ccc([N+](=O)[O-])o1)c1cccs1	-	98	-	0	-	105	107	104
Oc1ccc2ccccc2c1C=NNc1nnc(-c2ncc[nH]2)c2ccccc12	-	-	0	-	-	-	-	-
Cc1ccc(/C=N/NC(=O)c2nnn(-c3nonc3N)c2CNc2ccccc2)cc1	0	0	-	0	0	-	-	-
CC(NC(=S)NC1CCCCC1)C(c1cccs1)N1CCOCC1 (stereo not drawn)	0	0	0	0	0	-	-	-
COC(=O)c1ccc(NC(=O)Nc2ccc(F)c(Cl)c2)cc1	0	12	0	0	10	0	0	0
SMILES	AddAB inh	phage Ecoli inh	E coli growth-1	Tat transport	E coli growth-2	RecBCD conf	Ecoli viability	AddAB phage OD
COc1ccc(NC(=O)CSc2nnc3ccc(-c4ccccn4)nn23)cc1	0	0	0	0	0	-	-	-
O=C1NCCCC1C(=O)N1CCCCC1 (stereo not drawn)	0	0	0	0	0	-	-	-
COc1ccc(-c2oc3cc(OC(C)=O)cc(OC(C)=O)c3c(=O)c2OC)cc1	-	0	0	0	-	-	-	-
Cc1cc(C)cc(OCC(=O)NN=Cc2ccco2)c1	-	-	0	-	-	-	-	-
O=C(/C=C/c1ccccc1)c1cc(Br)ccc(=O)c1O	0	27	0	0	10	16	22	0
COc1ccc(CC2CN3C(=NCC3C)N2CC(C)NC(=O)c2ccc(C)c(Br)c2)cc1 (stereo not drawn)	-	-	0	-	-	-	-	-
Cc1ccc(NC(=O)c2cc(S(=O)(=O)N3CCOCC3)cn2C)cc1F	0	29	0	0	0	0	0	0
COCCNC(=O)CC(C)=NNC(=O)C(=O)NC1CCCCC1	-	-	0	-	-	-	-	-
COc1cccc(N=Nc2ccc3cccnc3c2O)c1	0	14	0	0	15	0	0	0
O=[N+]([O-])c1cc(Cl)c(O)c2ncccc12	-	44	0.068	0	-	53	55	46
Cc1nccn1Cc1ccccc1	0	100	0	0	0	0	0	0
CCN(CC)c1ccc2cc(-c3nc4ccccc4n3C)c(=O)oc2c1	0	99	0	0	0	80	71	93
Cc1cc(C)cc(C(O)c2ncc(-c3ccc4ccccc4c3)[nH]2)c1 (stereo not drawn)	-	18	-	-	-	12	0	26
Cc1cc(OC(F)F)ccc1NC(=O)Nc1ccc([N+](=O)[O-])cc1	0	13	0	0	0	0	0	0
OC(c1cccc(F)c1)c1ncc(-c2ccc3ccccc3c2)[nH]1 (stereo not drawn)	-	0	-	-	-	-	-	-
N#Cc1ccc(-c2nc3ccc(Br)cc3c(=O)n2O)cc1	0	0	0	0	0	-	-	-
Cn1cc(CC(=O)N2CCN(c3ccccc3F)CC2)c2ccccc21	0	84	0	0	0	0	0	0
CC(C)CCNC(=S)Nc1ccc(Br)cc1	0	11	0	0	0	0	0	0
COc1cccc(N=Nc2ccc(O)c3ncccc23)c1	0	13	-	0	0	0	0	0
S=C(NN=C(c1ccccc1)c1ccccn1)N(Cc1ccccn1)Cc1ccccn1	-	15	-	0	-	0	0	0
COc1ccc(Cl)cc1CN1CCOCC1	0	0	0	0	0	-	-	-
COC(=O)C1C[C@@]2(O)C(O)C(O)C(O)CC2N1Cc1ccc(C)s1 (stereo partly drawn)	-	-	0	-	-	-	-	-
Cc1ccnc(NC(c2ccccc2)c2ccc3cccnc3c2O)c1 (stereo not drawn)	-	17	0	0	-	0	0	0
Cc1ccc(C=NNC(=O)CSc2nnc(-c3ccc(Cl)cc3)n2-c2ccc(Cl)cc2)o1	-	-	0	-	-	-	-	-
CO[C@H]1/C=C/O[C@@]2(C)Oc3c(C)c(O)c4c(O)c(c5c(c4c3C2=O)NC2(CCN(CC(C)C)CC2)N=5)=NC(=O)/C(C)=C\C=C\[C@H](C)[C@H](O)[C@@H](C)[C@@H](O)[C@@H](C)[C@H](OC(C)=O)[C@@H]1C	-	95.0	-	107.3	-	95.1	98.9	99.5
SMILES	AddAB inh	phage Ecoli inh	E coli growth-1	Tat transport	E coli growth-2	RecBCD conf	Ecoli viability	AddAB phage OD
O=Nc1c(-c2cccc([N+](=O)[O-])c2)nc2ncccn12	0	16	-	-	0	72	77	100
O=C(NCc1ccccc1)C1=CC(c2ccccc2)CC(OCc2ccc(CO)cc2)O1 (stereo not drawn)	-	-	0	-	-	-	-	-
Cc1cc(NC(=O)Nc2cccc([N+](=O)[O-])c2)no1	0	0	0	0	0	-	-	-
Cn1c(=O)c2c(nc(CN3CCC(C(N)=O)CC3)n2Cc2c(F)cccc2Cl)n(C)c1=O	0	0	0	0	0	-	-	-
CCn1c(=O)c(C(=O)NCCc2ccc(OC)c(OC)c2)c(O)c2ccccc21	0	11.1	0	0	9.9	0	0	0
COc1cc2nc(N(C)C)nc(N)c2cc1OC	0	0	0	0	0	-	-	-
